GASC-1 inh = blocks human GASC-1 demethylase activity | Q9H3R0 | GST-JMJD2C(1-420) H3K9me3 demethylation, DELFIA europium | inhibition, % at 2.35 µM | 330,000 tested, 0.069% active | AID 2099;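 active means more than half of a compound's replicate wells show inhibition beyond 50%, single wells judged on their own value; inconclusive means some, but no more than half, of replicates pass 50% inhibition; inactive means no replicate passes 50% inhibition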;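 further: signal counts dimethyl H3K9 product captured on neutravidin plate; 0% = median of DMSO wells and 100% = 0.3 times that DMSO median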
PREPL inhibitor = inhibits the human prolyl oligopeptidase-like enzyme; 320,000 tested, 0.68% active; recombinant PREPL, fluorescence polarization activity-based probe; inhibition, % at 5.96 µM; Q4J6C6; in the data active means inhibition above about 43%;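 further: 0% = enzyme with DMSO and 100% = wells lacking enzyme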
DSG3 Ab inh = human desmoglein-3 autoantibody binding inhibition | binding (percent of control), % at 10 µM | 310,000 tested, 0.48% active | DSG3-coupled beads, scFv-anti-DSG3-GFP binding, flow cytometry; hits give low values;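 active means binding more than 3 SD below its plate's average and above zero; inconclusive means below that plate limit but binding exactly zero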;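 further: hits lower antibody fragment binding to DSG3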
VLA-4 inh = inhibition in a human VLA-4 binding assay; P13612; VLA-4 expressing cells, ligand binding flow cytometry; inhibition, % (about 7 µM as worked out from the volumes in the protocol); 330,000 tested, 0.2% active; AID 2557; in the data active means inhibition above about 50%
GRK2 aptamer HTS = blocks RNA aptamer binding to human GRK2. P25098. bead flow cytometry, FAM-aptamer displacement from GRK2. inhibition of aptamer binding, % at 10 µM. 330,000 tested, 0.59% active. AID 488847;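 active means inhibition of aptamer binding above 40%, roughly 3 SD of noise, on plates passing a quality check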;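 further: median bead fluorescence of bound FAM aptamer so fluorescent compounds give negative values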
Target sequence (P25098 whole entry, looked up): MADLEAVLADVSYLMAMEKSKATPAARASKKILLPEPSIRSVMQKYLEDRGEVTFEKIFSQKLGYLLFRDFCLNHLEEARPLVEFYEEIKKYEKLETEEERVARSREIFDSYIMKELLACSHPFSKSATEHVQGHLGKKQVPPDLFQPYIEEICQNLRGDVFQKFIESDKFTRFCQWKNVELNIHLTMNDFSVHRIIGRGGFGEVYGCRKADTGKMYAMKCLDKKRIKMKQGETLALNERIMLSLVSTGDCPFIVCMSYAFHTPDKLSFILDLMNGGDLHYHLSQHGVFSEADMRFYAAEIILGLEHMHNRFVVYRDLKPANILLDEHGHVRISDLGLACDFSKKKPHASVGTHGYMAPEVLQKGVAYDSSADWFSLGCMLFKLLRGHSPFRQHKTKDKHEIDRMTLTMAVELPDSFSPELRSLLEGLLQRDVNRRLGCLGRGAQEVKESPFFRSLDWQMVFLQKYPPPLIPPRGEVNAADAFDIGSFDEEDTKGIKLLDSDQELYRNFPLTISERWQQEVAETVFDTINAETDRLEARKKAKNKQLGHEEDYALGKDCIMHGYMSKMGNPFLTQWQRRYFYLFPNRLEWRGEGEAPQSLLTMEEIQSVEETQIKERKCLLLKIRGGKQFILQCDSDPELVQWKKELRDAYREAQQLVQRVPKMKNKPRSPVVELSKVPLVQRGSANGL
* hit, by the source's call. This is a sample that favours compounds with a hit; in the whole collection about 1.6% have one here.

Results for COc1ccccc1CN1CC(C(=O)NCCC2=CCCCC2)CCC1=O (stereo not drawn) ?
GASC-1 inh: 3; PREPL inhibitor: 9; DSG3 Ab inh: 101; VLA-4 inh: -124; GRK2 aptamer HTS: 0

How did COC(=O)c1cc(NC(=O)COC(=O)CCc2nc3ccccc3c(=O)[nH]2)cc(C(=O)OC)c1 do in these assays?
GASC-1 inh: 8; PREPL inhibitor: 9; DSG3 Ab inh: 65*; VLA-4 inh: -5; GRK2 aptamer HTS: 3

Results for COc1ccc(NC(=O)CN(c2ccc(C)cc2)S(=O)(=O)c2c(C)nn(C)c2C)cc1 ?
GASC-1 inh: -5; PREPL inhibitor: 8; DSG3 Ab inh: 105; VLA-4 inh: -3; GRK2 aptamer HTS: 0

Results for CCc1nnc(NC(=O)c2ccc(COc3ccccc3C)o2)s1 ?
GASC-1 inh: 4; PREPL inhibitor: -10; DSG3 Ab inh: 100; VLA-4 inh: 13; GRK2 aptamer HTS: 2

How did O=C(O)c1cccc(-n2cc(-c3cccc(C(F)(F)F)c3)cn2)c1 do in these assays?
GASC-1 inh: 8; PREPL inhibitor: -10; DSG3 Ab inh: 92; VLA-4 inh: 7; GRK2 aptamer HTS: 4

Results for COC(=O)C1=C(O)/C(=C\c2ccc(CNS(=O)(=O)c3ccccc3)o2)N=C1C ?
GASC-1 inh: 5; PREPL inhibitor: 19; VLA-4 inh: -1; GRK2 aptamer HTS: 72*

What do the screens show for `O=C(Nc1ccc(F)cc1)C1CC(=O)n2cnnc2N1` (stereo not drawn)?
GASC-1 inh: 0; PREPL inhibitor: -5; DSG3 Ab inh: 99; VLA-4 inh: 23; GRK2 aptamer HTS: 0

How did Cc1cc(C=O)c(C)n1-c1cccc(C(=O)O)c1 do in these assays?
GASC-1 inh: 0; PREPL inhibitor: 0; DSG3 Ab inh: 99; VLA-4 inh: -6; GRK2 aptamer HTS: 15

How did Cc1ccccc1C(=O)N1CCN(c2ccccn2)CC1 do in these assays?
GASC-1 inh: -5; PREPL inhibitor: 3; DSG3 Ab inh: 101; VLA-4 inh: -10; GRK2 aptamer HTS: 45*

Results for O=C(CN1CCc2ccccc21)Nc1ccc2c(c1)OCO2 ?
GASC-1 inh: -29; PREPL inhibitor: -11; DSG3 Ab inh: 72*; VLA-4 inh: 17; GRK2 aptamer HTS: 1

What do the screens show for `COc1ccccc1NC(=O)c1ccccc1NS(C)(=O)=O`?
GASC-1 inh: -2; PREPL inhibitor: -14; DSG3 Ab inh: 106; VLA-4 inh: 8; GRK2 aptamer HTS: 0

What do the screens show for `Cc1c(Cl)c(-c2n[nH]c(=S)n2-c2ccc(F)cc2)nn1C`?
GASC-1 inh: 36; PREPL inhibitor: 2; VLA-4 inh: 5; GRK2 aptamer HTS: 0

What do the screens show for `C=CCn1c(C)cc(-c2csc(N)n2)c1C`?
GASC-1 inh: -2; PREPL inhibitor: 49*; DSG3 Ab inh: 96; VLA-4 inh: -2; GRK2 aptamer HTS: 0

How did O=C(CN(C1CCCCC1)S(=O)(=O)c1ccccc1)N1CCCC1 do in these assays?
GASC-1 inh: 6; PREPL inhibitor: 13; DSG3 Ab inh: 102; VLA-4 inh: 19; GRK2 aptamer HTS: 1

How did CCCOC(=O)C1=C(C)NC(=O)NC1c1cccc2ccccc12 (stereo not drawn) do in these assays?
GASC-1 inh: 5; DSG3 Ab inh: 2.5*; VLA-4 inh: -6; GRK2 aptamer HTS: 2

How did O=C(Cc1coc2cc3c(cc12)CCC3)NCC1(N2CCCCC2)CCCCC1 do in these assays?
GASC-1 inh: 5; PREPL inhibitor: 46*; DSG3 Ab inh: 101; VLA-4 inh: 7; GRK2 aptamer HTS: 0

What do the screens show for `COc1ccc(CC(=O)OCc2cc3ccccc3[nH]c2=O)cc1`?
GASC-1 inh: 2; PREPL inhibitor: -4; DSG3 Ab inh: 104; VLA-4 inh: -6; GRK2 aptamer HTS: 0

Results for COC(=O)CCC(=O)Nc1ccc(N=Nc2ccccc2)cc1 ?
GASC-1 inh: -22; PREPL inhibitor: 18; DSG3 Ab inh: -11*; VLA-4 inh: 9; GRK2 aptamer HTS: 3

Results for O=C(N/N=C/C(Cl)=C\c1ccccc1)c1ccco1 ?
GASC-1 inh: 8; PREPL inhibitor: 13; DSG3 Ab inh: 88*; VLA-4 inh: -15; GRK2 aptamer HTS: 0

How did N#Cc1c(NC(=O)C2CC=CCC2C(=O)O)sc2c1CCCCCC2 (stereo not drawn) do in these assays?
GASC-1 inh: 5; PREPL inhibitor: 13; DSG3 Ab inh: 104; VLA-4 inh: 6; GRK2 aptamer HTS: 73*

How did COc1cc(O)c(C(CC(=O)N2CCCC(C)C2)c2ccc(N(C)C)cc2)c(OC)c1 (stereo not drawn) do in these assays?
GASC-1 inh: 1; PREPL inhibitor: 20; DSG3 Ab inh: 108; VLA-4 inh: 29; GRK2 aptamer HTS: 1

What do the screens show for `Cc1cccc(OC(=O)NCCOC(=O)N(O)c2ccc(Cl)cc2)c1`?
GASC-1 inh: -6; PREPL inhibitor: 8; DSG3 Ab inh: -26*; VLA-4 inh: 6; GRK2 aptamer HTS: 0

Results for Nc1nc(Cl)cc(Oc2ccc([N+](=O)[O-])cc2)n1 ?
GASC-1 inh: 3; PREPL inhibitor: -11; DSG3 Ab inh: 55*; VLA-4 inh: 2; GRK2 aptamer HTS: 0

How did O=C1CC(C(=O)Nc2ccc(F)cc2)n2cnnc2N1 (stereo not drawn) do in these assays?
GASC-1 inh: -14; PREPL inhibitor: 1; DSG3 Ab inh: 2.4*; VLA-4 inh: 8; GRK2 aptamer HTS: 0

What do the screens show for `O=C(C1CCCN(S(=O)(=O)c2cccc3nonc23)C1)N1CCN(c2cccc(Cl)c2)CC1` (stereo not drawn)?
GASC-1 inh: 10; PREPL inhibitor: 32; DSG3 Ab inh: 103; VLA-4 inh: -13; GRK2 aptamer HTS: 0

What do the screens show for `CC(=O)Nc1ccc(-c2cc(-c3ccccc3)nc(-c3ccccc3)n2)cc1`?
GASC-1 inh: -16; PREPL inhibitor: -11; DSG3 Ab inh: -15*; VLA-4 inh: 10; GRK2 aptamer HTS: 0

Results for CC1=C(C#N)C(=O)N(C2CCS(=O)(=O)C2)C(=O)/C1=C\c1ccco1 (stereo not drawn) ?
GASC-1 inh: 15; PREPL inhibitor: 15; VLA-4 inh: 12; GRK2 aptamer HTS: 100*

Results for CC1(C)Cc2ccccc2C(/C(=N\Nc2cccc(Cl)c2)C(N)=O)=N1 ?
GASC-1 inh: 2; PREPL inhibitor: -4; DSG3 Ab inh: 68*; VLA-4 inh: 6; GRK2 aptamer HTS: 0

How did COc1ccc(-n2ccc(=O)c(C(=O)Nc3ccc(S(=O)(=O)Nc4nccs4)cc3)n2)cc1 do in these assays?
PREPL inhibitor: 28; DSG3 Ab inh: 49*; VLA-4 inh: -10; GRK2 aptamer HTS: 3

Results for O=C(CN(Cc1ccc(F)cc1)C(=O)CCC(=O)Nc1ccccn1)NCc1ccc(F)cc1 ?
GASC-1 inh: 3; PREPL inhibitor: -7; DSG3 Ab inh: 110; VLA-4 inh: -5; GRK2 aptamer HTS: 0

What do the screens show for `CCOC(=O)c1c(C)n(-c2ccc(OC)cc2)c2c(C/C(C)=N/O)c(Br)c(OC)c(O)c12`?
GASC-1 inh: 4; PREPL inhibitor: -1; VLA-4 inh: 22; GRK2 aptamer HTS: 0

How did O=C(O)C1=C[C@H](c2ccc(C(F)(F)F)cc2)C[C@H](OCc2ccc(CO)cc2)O1 do in these assays?
GASC-1 inh: -9; PREPL inhibitor: 4; DSG3 Ab inh: 101; VLA-4 inh: 8; GRK2 aptamer HTS: 2

What do the screens show for `CCN(CC)S(=O)(=O)c1cc(NC(=O)CSc2nccn2C)ccc1C`?
GASC-1 inh: -26; PREPL inhibitor: 2; DSG3 Ab inh: 100; VLA-4 inh: 5; GRK2 aptamer HTS: 0
